High-throughput results from PubChem BioAssay.
Sampled rows, rich in hits. Any-hit rate of the full collection: about 8.1%.
SW480 rerep: induces DNA re-replication in SW480 colon adenocarcinoma cells. SW480 DNA re-replication, Hoechst DNA content imaging, 48 h. Potency, µM (top dose mostly 46.1 µM), inactives show top-dose re-replication activation, most hits filed as activators. hit rate 1.8% among 340,000. AID 624297; note: % of control where 0% means no effect; nearly all actives have a fitted effect of over 55% in size
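Per well, 250 cells were exposed to pinned compound for 48 hr. Nuclear DNA was visualised with Hoechst (40 min, 37 C) and total object intensity recorded by fluorescence scanning.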
ELG1 repair inh: blocks ELG1-dependent DNA repair in HEK293T cells. AID 504467. Potency, µM (highest dose often 46.1 µM), for inactives: at the highest dose activity change, negative = inhibition, hits mostly inhibitors. hit rate 2.3% among 330,000. HEK293T ELG1-luciferase reporter, luminescence, 16 h; DNA damage induced by 5-fluorouridine; note: % is set by controls: 0 for no effect and ±100 for the full control effect; nearly all actives have a fitted effect of over 55% in size
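HEK293T cells expressing luciferase-tagged ELG1 (2,000/well) received 5-Fluorouridine plus compound or DMSO for 16 hr at 37 °C. Luciferase was read by ONE-Glo luminescence after 30 min at room temperature.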
MCF10A rerep: inducers of DNA re-replication in MCF 10A breast cells | MCF 10A DNA re-replication, Hoechst nuclear intensity, 48 h | Potency, µM (top dose mostly 46.1 µM), for inactives: top-dose activity, positive = re-replication, actives largely listed as activators | hit rate 2.9% among 350,000; note: % of control where 0% means no effect; nearly all actives have a fitted effect of over 50% in size
KB-3-1 tox: KB-3-1 parental cell cytotoxicity. KB-3-1 viability, CellTiter-Glo ATP luminescence, 72 h. Potency, µM (highest dose often 46.1 µM), usual class: cytotoxic. AID 1347075. hit rate 1.4% among 400,000; note: % is set by controls: 0 for no effect and ±100 for the full control effect; nearly all actives have a fitted effect of over 60% in size
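KB-3-1 cells, DMEM (no phenol red) + 10% FBS; compound by pin transfer, 72 h, 37 °C. Readout: CellTiter-Glo luminescence after 10 min. Data normalized, curve-fitted.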
KB-V1 cytotox: kills drug-selected multidrug resistant KB-V1 cells | KB-V1 MDR cells viability, CellTiter-Glo, 72 h | AID 1347076 | hit rate 3.4% among 400,000 | Potency, µM (titrated, usually from 46.1 µM), usual class: cytotoxic; note: % is set by controls: 0 for no effect and ±100 for the full control effect; nearly all actives have a fitted effect of over 60% in size
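Readout: CellTiter-Glo luminescence, 10 min after addition. Cells: KB-V1 MDR subline, 72 h at 37 degrees C with compound. Analysis: corrected, normalized data fitted to concentration-effect curves.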
Starred values were filed as active, the others as inactive; i = inactive; ? = inconclusive; / = no result given; ! = repeats disagree. Calls come from the whole dose curve; as a rule, active = well fitted curve in the direction sought with a large enough effect; inconclusive = small, poorly fitted or top-dose-only effect, or another doubt; inactive = no such curve, though single readings can be large; an effect the other way counts as inactive or inconclusive. Potency is the fitted concentration of half-maximal effect.

SMILES	SW480 rerep	ELG1 repair inh	MCF10A rerep	KB-3-1 tox	KB-V1 cytotox
CCCCCCSc1ccc(-c2nc3cc(C)ccn3c2NC2CCCCC2)cc1	10%	9%	18µM*	?	?
Cc1cc(OCc2cc(C(=O)N(C)C3CCOC3)no2)cc(C)c1Cl (configuration not stated)	15%	?	2.3µM*	?	?
CC1CC(C)CN(c2cc3c(cc2[N+](=O)[O-])C(=O)N(c2ccccc2)C3=O)C1 (configuration not stated)	-6%	4%	3%	i	i
O=C(CN1CCC(n2nnc3ccccc32)CC1)NCc1cccs1	1%	-11%	10%	i	23µM*
N#C/C(=C\c1ccc(Br)s1)C(=O)N1CCN(c2ccccc2)CC1	0%	-6%	?	i	18µM*
OC(c1ccc(Cl)cc1)c1ncc(-c2ccccc2Cl)[nH]1 (configuration not stated)	/	/	/	i	i
Cc1ccc(OCC(=O)N2N=C(c3ccc(Cl)cc3)CC2c2ccco2)c([N+](=O)[O-])n1 (configuration not stated)	-4%	21µM*	13%	i	i
CCCCn1c(SCC(=O)Nc2nnc(C(C)C)s2)nc2c1c(=O)n(C)c(=O)n2C	-8%	18µM*	?	?	2.3µM*
Cc1cc(C(=O)N2CCCC(C(=O)c3ccc(Cl)cc3C)C2)no1 (configuration not stated)	23µM*	?	?	i	?
CC(C)(C)c1nnc(NC(=O)C2CCN(C(=O)c3ccccc3)CC2)s1	/	/	/	i	i
C1=C(CCNc2ncnc3c2[nH]c2ccccc23)CCCC1	10%	18%	?	5.2µM*	?
CCc1c(C)sc2c1CCN(Cc1ccccc1)C2c1ccccc1 (configuration not stated)	/	/	/	?	i
CCCC(=O)N(Cc1cc(=O)[nH]c2ccccc12)c1ccc(C)cc1C	14%	-5%	-16%	i	i
Cc1cccc(-c2nc(NCCCN3CCOCC3)c3ccccc3n2)c1	-2%	?	?	?	i
O=C(NN1C(=O)/C(=C\c2cccnc2)SC1=S)C(c1ccccc1)c1ccccc1	-4%	-3%	15µM*	i	i
CC(=O)OCCc1c2ccccc2c(CCCN(C)C)c2ccccc12	?	/	18µM*	i	i
S=C(NCc1ccc2[nH]c3c(c2c1)CCCC3)Nc1ccccc1	?	-13%	21µM*	i	i
Cc1ccccc1C(=O)N1[C@@H](C(C)C)COc2cc(Br)ccc2S1(=O)=O	-12%	/	?	?	?
CC[C@@H]1CC2=C(C(=O)OC(C)(C)O2)[C@H](c2ccc(F)cc2)O1	/	/	/	i	i
CNCc1nc(-c2ccc[nH]2)c2cc(Cl)ccc2n1	/	/	/	i	?
O=C(/C=C/c1ccc([N+](=O)[O-])o1)Nc1cccc([S+](=O)([O-])Nc2ccccc2F)c1	/	/	/	i	i
CCc1ccc(OCC(=O)Nc2cc(S(=O)(=O)CC)ccc2O)cc1	-9%	-12%	-10%	i	16µM*
Cc1ccc(-c2cc(C(=O)Nc3ccccc3C)c3ccccc3n2)o1	1%	?	?	i	i
CC1(C)CC(=O)c2cc(C(=O)O)c(=O)n(-c3ccccc3)c2C1	-2%	10%	15%	i	i
CC(C)NC(=O)C1(C)CN(S(C)(=O)=O)CC(=O)N1Cc1ccc2c(c1)OCO2 (configuration not stated)	/	/	/	i	i
SMILES	SW480 rerep	ELG1 repair inh	MCF10A rerep	KB-3-1 tox	KB-V1 cytotox
Cc1oc(-c2ccccc2F)nc1CS(=O)(=O)CC(=O)N1CCN(c2ccc(Cl)cc2)CC1	/	/	/	16µM*	i
Cc1ccc(-c2nnn(CC(=O)N(CC(=O)NCC3CCCO3)c3ccc(F)c(Cl)c3)n2)o1 (configuration not stated)	-4%	-7%	-3%	i	15µM*
C/C(=N\NC(=O)c1n[nH]c2c1CCC2)c1cccs1	?	?	-5%	i	i
CCCCn1nnnc1C1(C)CCC(=O)N1CCOC (configuration not stated)	/	/	/	i	i
O=C(NCC(c1ccco1)N1CCc2ccccc21)C(=O)Nc1ccccc1F (configuration not stated)	?	-12%	?	15µM*	16µM*
O=C(O)c1ccc(CNS(=O)(=O)c2ccc(Oc3ccccc3Cl)cc2)cc1	0.16µM*	?	?	i	i
